# Bioassay records (PubChem)
# The list is not random: actives were taken first. Their share in the collection is about 21%.
# Shiga inhibitor: inhibitors of Shiga toxin in Vero cells; Vero cells, Shiga toxin protein synthesis inhibition reporter; inhibition, % at 38.7 µM; hit rate 9.2% among 290,000; in the data active means inhibition mostly above about 28%, no sharp cut-off; inactive means mostly below about 43%; further: 0% is about no effect
# CHX counter: affects cycloheximide protein synthesis inhibition readout, counter-screen | max response, % | cell reporter, cycloheximide protein synthesis inhibition counterscreen | hit rate 12% among 300,000; in the data active means max response mostly above about 13%, no sharp cut-off; inactive means mostly below about 14%; further: read at 38.3 µM for the half of the compounds with a filed dose; 0% is about no effect
# Pf growth 96h: P. falciparum growth inhibition at 96 hours; P. falciparum luciferase reporter growth, 96 h; Potency, µM (doses to about 28.7 µM), for the others: at the top dose activity change, negative = inhibition, hits mostly inhibitors; hit rate 6.9% among 320,000; further: potency means the concentration at half of the fitted maximal effect; on the % scale 0 is the no-effect control and ±100 the full control effect
#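 Delayed-death screen, second-generation endpoint: infected erythrocytes, 2% hematocrit, 0.05% parasitemia final; 96 hours at 37 C, 5% CO2; luciferase detection reagent; luminescence decrease equals reduced growth.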
# Pf growth 48h: inhibits P. falciparum growth in the first generation, 48 h; P. falciparum luciferase growth in erythrocytes, 48 h; Potency, µM (highest dose often 28.7 µM), for inactives: at the highest dose activity change, negative = inhibition, most hits filed as inhibitors; hit rate 5.9% among 310,000; AID 504832; further: potency means the concentration at half of the fitted maximal effect; on the % scale 0 is the no-effect control and ±100 the full control effect
#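 Growth was read as firefly luciferase luminescence after a 48 h, 37 C, 5% CO2 exposure of compounds to reporter-bearing P. falciparum cultures (0.1% parasitemia, 2% hematocrit final) in Albumax-supplemented RPMI 1640.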
# * hit, by the source's call; i = inactive; ? = inconclusive; · = no result given; + = active, no number. Unless noted, the call rests on the fitted dose curve; in most records, active means well fitted inhibition curve with a large enough effect; inconclusive means small, poorly fitted or top-dose-only effect, or another doubt; inactive means no such curve, though single readings can be large or run the other way.
SMILES,Shiga inhibitor,CHX counter,Pf growth 96h,Pf growth 48h
CCOP(=O)(OCC)c1nc(-c2cccc3ccccc23)oc1NCc1ccc(OC)cc1,1.2,3.6,13.1µM*,?
CC(C)N(C)CCOC(=O)c1ccc2c(c1)OCCO2,46.7,16.0*,-23.4%,11.1%
Cc1ccc(-c2nc3c(c(=O)c4ccccc4n3C)c(=O)n2-c2ccc(F)cc2)cc1,5.3,-0.9,-25.0%,8.28µM*
Cc1cc(N/N=C/c2ccc(O)cc2O)nc(N2CCOCC2)n1,18.9,10.2,?,?
Cn1cc(C(=O)c2cccc(Cl)c2)cc1C#N,-10.9,4.1,-6.6%,2.9%
CCOc1ccc(-c2nnc(SCc3nnc(-c4ccccc4)o3)n2-c2ccccc2F)cc1,52.3,19.7*,-23.7%,·
Cc1ccccc1N1CC(C(=O)Nc2ccncc2)CC1=O (stereo unspecified),·,·,13.1µM*,-12.1%
CCOP(=O)(OCC)c1nc(-c2cccc3ccccc23)oc1NCc1ccccc1,-4.9,-1.6,?,?
NC1CCCCC1N=Cc1c(O)n(CCc2ccc(F)cc2)c(=O)[nH]c1=O (stereo unspecified),4.3,26.5,4.65µM*,?
Nn1c(SCC(=O)Nc2ccc3c(c2)OCCO3)nncc1=O,31.1*,15.8*,5.8%,2.1%
CC(=O)c1ccccc1NC(=O)COC(=O)CSCC(=O)Nc1cc(C)on1,·,·,34.2%,4.3%
COc1cccc(CNC(=O)CCCn2nc(C)n3c(cc4sccc43)c2=O)c1,27.5,-11.4,?,8.3%
NC(=O)c1cccc(NC(=O)Nc2ccc(Cl)cc2)c1,21.5,18.5*,?,16.1%
O=C(COC(=O)CCS(=O)(=O)c1ccccc1)NC(=O)c1ccc(OC(F)F)cc1,·,·,10.2%,-3.0%
CN(C)c1ccc(NC(=O)c2cccc(N3C(=O)CCC3=O)c2)cc1,37.0,21.4*,72.7%,44.0%
CCOC(=O)c1cccc(-[n+]2c(-c3ccccc3)cc(-c3ccccc3)cc2-c2ccccc2)c1,·,·,0.586µM*,1.85µM*
O=C(c1cc(COc2ccc(F)cc2F)on1)N1CCN(C2CCCC2)C(=O)C1,25.7,0.9,-12.0%,8.28µM*
CCCCCc1ccc(CC(=O)O)cc1,5.0,10.0,9.28µM*,10.3%
CCOc1ccc(CN(CCO)CCO)cc1[N+](=O)[O-],-14.0,1.9,47.6%,13.0%
CNS(=O)(=O)c1c(C)cc(C)c(N(C)S(=O)(=O)c2ccccc2)c1C,4.1,1.1,?,-22.8%
N#CC1=C(Nc2ccccc2Cl)SC(c2ccccc2O)NC1=O (stereo unspecified),4.6,-3.9,-6.7%,?
Cc1cc(Oc2ccccc2)nc(SCC(=O)Nc2ccc(Cl)c(Cl)c2)n1,-4.8,-3.5,13.1µM*,·
CCOP(=O)(OCC)c1nc(/C=C/c2ccccc2)oc1NCc1ccccc1,10.8,11.5,43.9%,11.7µM*
CC1CCCN(C(=O)CCNS(=O)(=O)c2ccc3c(c2)oc(=O)n3C)C1 (stereo unspecified),-2.4,-2.4,?,-27.8%
Cc1c(C)c2ccc(OCC(=O)N3CCOCC3)c(C)c2oc1=O,24.5,20.1*,-24.9%,24.0%
SMILES,Shiga inhibitor,CHX counter,Pf growth 96h,Pf growth 48h
Cc1nc(C)c(NC(=O)OC(C)C)cc1NC(=O)OC(C)C,-4.4,0.9,0.1%,3.9%
CCOc1ccc(C(=O)N2CCN(CC(=O)N3CCCC3)CC2)cc1OCC,·,·,2.9%,0.4%
Cc1csc(CN(C)C(=O)C2CCC(=O)N(CCCc3ccccc3)C2)n1 (stereo unspecified),-12.0,-1.9,?,3.7%
C=CCOc1ccccc1CN1CCCC(CCC(=O)N(C)CCc2ccccn2)C1 (stereo unspecified),1.9,0.5,11.7µM*,-4.2%
O=C(Nc1ccc(F)cc1)c1ccccc1,103.1*,44.1*,111.8%,·
COc1ccc(N(C)S(=O)(=O)c2cccc(C(=O)Nc3ccc(N4CCOCC4)cc3)c2)cc1,·,·,?,8.28µM*
Cc1ccc(Cc2nc(-c3ccccn3)no2)cc1,68.8*,40.5*,i,402.9%
CCOC(=O)c1ccc(NC(=O)NCc2cccnc2)cc1,15.3,12.6,?,1.1%
NC(=O)C1CCN(C(=O)COc2ccc3ccccc3c2Br)CC1,12.8,6.1,-2.7%,8.4%
Cc1ccc(N2CCN(C(=S)Nc3ccccc3C)CC2)cc1,·,-3.5,-4.2%,11.4%
N#C/C(=C\c1ccc(OCCN2CCOCC2)cc1)C(=O)Nc1ccccc1,17.0,19.8*,?,7.2%
CCOC(=O)N1CCN(C(=O)c2cc(COc3c(F)cccc3F)on2)CC1,129.2*,73.7*,?,23.4%
CCc1nnc(NC(=O)c2ccc(S(C)(=O)=O)cc2)s1,3.6,5.1,182.4%,70.2%
COc1ccc2c(c1OC)C(=O)N1N=C(c3ccc(Cl)cc3)CC21 (stereo unspecified),8.2,13.0*,-16.2%,5.86µM*
COc1ccccc1Sc1nc(-c2ccccn2)ncc1OC,-9.3,3.0,?,?
CCN(CC)C(=O)c1ccc2c(=O)n(Cc3ccc4c(c3)OCO4)c(=S)[nH]c2c1,-4.5,-3.2,11.8%,?
CC[C@H](NC(C)C)[C@H](O)c1ccc(O)c(O)c1,·,·,13.5µM*,?
NC(=O)c1ccsc1NC(=O)COC(=O)Cc1ccccc1Cl,·,·,10.2%,?
CCc1c(C)sc(NC(=O)c2cc(CC(C)C)on2)c1C#N,-14.3,-2.0,13.1µM*,·
Cc1ccc2cc(C)c3nnc(SCC(=O)Nc4nc5c(s4)CCCC5)n3c2c1,-11.1,-4.4,-18.8%,29.1%
COc1ccccc1CN1CC(C(=O)N(C)CCc2nc3ccc(F)cc3[nH]2)CCC1=O (stereo unspecified),-2.9,-2.0,10.4µM*,-12.1%
Cc1cc(C(=O)Nc2sc3c(c2C#N)CCCC3)no1,51.6*,37.0*,-4.1%,295.2%
Cn1c2ccccc2c(=O)c2c(=O)n(-c3ccc(F)cc3)c(-c3cccs3)nc21,22.5,7.7,5.22µM*,?
O=C1N=C(N2CCCCC2)S/C1=C\c1ccccc1F,60.8*,22.2*,?,-0.7%
OCC1(Cc2cccc(Cl)c2)CCCN(Cc2cn[nH]c2C2CCCCC2)C1 (stereo unspecified),-5.6,-0.6,7.8%,11.7µM*
SMILES,Shiga inhibitor,CHX counter,Pf growth 96h,Pf growth 48h
Nc1cc(N)cc(C(=O)OCC(=O)Nc2cc(S(=O)(=O)N3CCCCC3)ccc2Cl)c1,9.5,-0.4,?,-30.3%
CC(=O)c1cc(C#N)c(SCc2ccncc2)nc1C,-22.3,-7.9,5.6%,-0.2%
CCc1ccccc1NC(=O)CN(C)S(=O)(=O)c1ccc(-c2ccc(=O)[nH]n2)s1,-5.2,-1.0,?,?
O=C1c2ccccc2C(=O)N1Cc1nc(-c2ccccn2)no1,46.8*,45.6*,16.7%,114.8%
CCOC(=O)c1sc2nc(C3CC3)cc(-c3ccc(F)cc3)c2c1N,-17.7,-3.0,4.3%,0.4%
COc1cc(/C=C(\C#N)C(=O)Nc2ccccc2)ccc1OCCN1CCOCC1,44.9*,26.5*,?,33.3%
Oc1ccc(/C=N/Nc2ccc(C(F)(F)F)cn2)cc1,123.6*,36.8*,306.0%,268.1%
COCCn1c(=N)c(C(=O)NCCc2ccc(OC)cc2)cc2c(=O)n3cccc(C)c3nc21,-10.2,-11.7,2.94µM*,2.08µM*
CCCS(=O)(=O)n1nc(-c2ccc(OC)cc2)cc1N,11.3,1.5,10.4µM*,·
CCc1nnc(NC(=O)CCC(=O)Nc2ccc(OC)cc2OC)s1,19.8,-2.1,73.4%,-3.7%
